{"source": "PubChem BioAssay AID463173", "about": "(ICCB-Longwood Screening Facility, Harvard Medical School, 2010)", "note": "Hit rate of the full screen: of about 52,000 compounds, about 1,700 (3.3%) were called active. Shown is part of a subset that was picked to be rich in actives. A number with no mark means an inactive call. Rule as the data show it: active = survival mostly below about 52% (no sharp cut-off); inactive = mostly above about 56%.", "data": [{"system": "Wild type", "assay": "growth inhibition of S. aureus wild type versus tarO mutant, primary screen, teichoic acid synthesis inhibitors, RN4220, OD600 (AID 463173)", "details": "S. aureus RN4220 wild type/DeltatarO growth, OD600, 18 h, stronger effect = lower value, screened at 18.75 µg/mL (by protocol)", "values": [{"smiles": "Cc1cn2c(=O)cc(COC(=O)c3ccc(NC(=O)c4ccc(F)cc4)cc3)nc2s1", "survival": "70%"}, {"smiles": "Cc1ccccc1OCC(=O)NCCN1CCCC1", "survival": "113%"}, {"smiles": "CCN(Cc1ccccc1)S(=O)(=O)c1ccc(F)c(C(=O)Nc2cc(C(F)(F)F)ccc2Cl)c1", "survival": "-1% (active)"}, {"smiles": "Fc1ccc(N2CCN(c3ncnc4c3nc3n4CCCCC3)CC2)cc1", "survival": "55%"}, {"smiles": "CC(C)CCNC(=O)c1cccc(-n2cnc3cccnc32)c1", "survival": "136%"}, {"smiles": "CCOC(=O)c1[nH]c(C)c(CCC(=O)Nc2c(C)cc(C)cc2C)c1C", "survival": "127%"}, {"smiles": "COc1ccc(-c2nnc(SCC(=O)NCCC(C)C)nc2-c2ccc(OC)c(OC)c2)cc1OC", "survival": "71%"}, {"smiles": "COc1ccc(CNC(=O)c2cc3sccc3n2C)cc1", "survival": "67%"}, {"smiles": "Cc1cn2c(=O)cc(COc3cccc(NC(=O)c4ccccc4Cl)c3)nc2s1", "survival": "88%"}, {"smiles": "c1ccc(CNc2nnnn2-c2ccccc2)cc1", "survival": "106%"}, {"smiles": "CCc1cccc(NC(c2nnc(-c3ccccc3)o2)c2ccc(F)cc2Cl)c1", "note": "(stereo not given)", "survival": "70%"}, {"smiles": "O=C(CSCc1cnn(-c2ccccc2)c1-n1cccc1)NCc1cccc(Cl)c1", "survival": "91%"}, {"smiles": "Cc1cc(-c2nc3ncccc3o2)ccc1NC(=O)COc1cc(C)c(Cl)c(C)c1", "survival": "80%"}, {"smiles": "CNS(=O)(=O)c1cn(CC(=O)N2CCN(c3ccc(OC)cc3)CC2)cc1S(=O)(=O)NC", "survival": "69%"}, {"smiles": "COc1ccc(CNc2nc3c(-c4cccc(F)c4)nnn3c3ccccc23)cc1", "survival": "86%"}, {"smiles": "Cc1cccc(NC(=O)C2CCN(S(=O)(=O)c3ccc4c(c3)CCCN4C(=O)C3CCC3)CC2)c1", "survival": "74%"}, {"smiles": "COc1ccc(-c2nc3ccccc3o2)cc1NC(=O)C(C)(C)Oc1ccc(Br)cc1", "survival": "0% (active)"}, {"smiles": "O=C(Nc1ncn[nH]1)C(F)(F)C(F)F", "survival": "108%"}, {"smiles": "Cc1ccc(-n2c(SCC(=O)NCc3ccccc3)nc3n[nH]c(C)c3c2=N)cc1Cl", "survival": "-6% (active)"}, {"smiles": "COc1ccc(C(=O)Nc2ccc(N3CCN(c4ccccc4)CC3)c(C(=O)O)c2)cc1", "survival": "83%"}, {"smiles": "O=C(NCCc1ccc(Cl)cc1)c1ccc2c(c1)N(Cc1ccc(F)cc1)C(=O)CS2", "survival": "10% (active)"}, {"smiles": "Cc1ccc(-n2ncc(C(=O)NCc3ccccn3)c2C2CCN(C(=O)OC(C)(C)C)CC2)c(C)c1", "survival": "45%"}, {"smiles": "CCn1nc(C)c2c(-c3ccccc3)cc(=O)n(C(C)C(=O)Nc3ccc(OC)c(OC)c3)c21", "note": "(stereo not given)", "survival": "59%"}, {"smiles": "COc1cc(NC(=O)c2c(C)nn(-c3ccc(F)cc3)c2-n2cccc2)cc(OC)c1", "survival": "70%"}, {"smiles": "O=C(c1noc2c1CCCCC2)N1CCN(c2cccc(Cl)c2)CC1", "survival": "73%"}, {"smiles": "Cc1ccc(S(=O)(=O)N2CCN(Cc3ccccc3Cl)CC2)cc1", "survival": "19% (active)"}, {"smiles": "CCOC(=O)c1cnc2c(ccc3ccccc32)c1Nc1ccc(N(C)C)cc1", "survival": "0% (active)"}, {"smiles": "COc1cc(NC(=O)c2cc3c(s2)-c2ccccc2OC3)cc(OC)c1OC", "survival": "53%"}, {"smiles": "COc1cccc(CNC(=O)c2c(C)nn(-c3cccc(C)c3)c2-n2cccc2)c1", "survival": "71%"}, {"smiles": "Cc1ccc(C2C(C(=O)/C=C/c3ccccc3)=C(O)C(=O)N2CCO)cc1", "note": "(stereo not given)", "survival": "99%"}, {"smiles": "COc1ccc(NC(=O)c2c(C(=O)Nc3ccccc3)sc3nc(C)cc(=O)n23)cc1", "survival": "93%"}, {"smiles": "Cc1ccccc1C(=O)Nc1cccc(C(=O)OCc2cc(=O)n3ccsc3n2)c1", "survival": "64%"}, {"smiles": "CCOc1ccc(-c2nc(SCC(=O)NC3CCCC3)c(-c3ccccc3)[nH]2)cc1OC", "survival": "73%"}, {"smiles": "CC1(C)OC(c2ccccc2)CC1=O", "note": "(stereo not given)", "survival": "98%"}, {"smiles": "CC(C)Nc1nc2c(-c3cccc(Br)c3)nnn2c2ccccc12", "survival": "74%"}, {"smiles": "COc1cccc(CNC(=O)c2ccc3oc(=O)n(Cc4ccccc4)c3c2)c1", "survival": "-3% (active)"}, {"smiles": "COc1ccc(CNC(=O)C2CCN(S(=O)(=O)c3c(C)noc3/C=C/c3ccccc3F)CC2)cc1", "survival": "94%"}, {"smiles": "COc1ccc(CNC(=O)CSc2n[nH]c(-c3ccc(F)cc3)n2)cc1", "survival": "120%"}, {"smiles": "CCN(C(=O)C1CCC(CNS(=O)(=O)c2cccc3nsnc23)CC1)c1ccccc1", "note": "(stereo not given)", "survival": "76%"}, {"smiles": "O=C(COc1ccc(Cl)cc1)Nc1ccc(O)c(-c2nc3ccccc3s2)c1", "survival": "69%"}, {"smiles": "CCS(=O)(=O)c1nc(S(=O)(=O)c2ccc(C)cc2)c(NC(C)c2ccccc2)s1", "note": "(stereo not given)", "survival": "136%"}, {"smiles": "CCc1ccc(-n2cnc3cc(C(=O)NCc4ccc(C)cc4)ccc32)cc1", "survival": "65%"}, {"smiles": "O=C(NCc1ccccc1)c1ccc2oc(=O)n(Cc3ccccc3)c2c1", "survival": "71%"}, {"smiles": "CCOC(=O)N1CCN(Cc2nc3cc(NC(=O)c4ccc(F)cc4)ccc3n2C(C)C)CC1", "survival": "86%"}, {"smiles": "Cc1ccc(-n2ncc3c(N4CCN(Cc5ccccc5)CC4)ncnc32)cc1", "survival": "131%"}, {"smiles": "COc1ccc(NCc2cc3cc4c(cc3n(CC(=O)Nc3cc(C)cc(C)c3)c2=O)OCO4)cc1", "survival": "60%"}, {"smiles": "O=S(=O)(c1ccc(Cl)cc1)c1nc(-c2ccccc2Br)oc1NCc1ccccc1", "survival": "96%"}, {"smiles": "O=S(=O)(NCc1ccc(F)cc1)c1ccc2[nH]c3c(c2c1)CCCC3", "survival": "-3% (active)"}, {"smiles": "CN1CCN(C(=O)/C=C\\C(=O)O)CC1", "survival": "122%"}, {"smiles": "Nc1cccc(-c2cn3ccsc3n2)c1", "survival": "55%"}, {"smiles": "COc1ccc(-c2nc3cc(C(C)C)ccc3o2)cc1NC(=O)COc1ccc(C)cc1C", "survival": "59%"}, {"smiles": "Cc1ccc(CNC(=O)CN2CCN(Cc3ccc(F)cc3Cl)C2=O)cc1", "survival": "81%"}, {"smiles": "CCc1ccc(C(=O)CC2(O)C(=O)N(C(C)C)c3ccccc32)cc1", "note": "(stereo not given)", "survival": "111%"}, {"smiles": "O=C(OCc1cc(=O)n2nc(C3CCCCC3)sc2n1)c1ccccc1Cl", "survival": "59%"}, {"smiles": "O=C(Nc1nc2ccc(S(=O)(=O)N3CCCC3)cc2s1)c1cccc(F)c1", "survival": "63%"}, {"smiles": "Cc1ccc2nc(Cl)c3cc(C(=O)N4CCCCC4C)sc3c2c1", "note": "(stereo not given)", "survival": "21%"}, {"smiles": "COC(=O)c1ccc(NC(=O)CSc2nc(=O)n(Cc3ccco3)c3c2CCC3)cc1", "survival": "126%"}, {"smiles": "O=C(CSc1nnc2[nH]c(=O)cc(-c3ccccc3)n12)Nc1ccc(F)cc1F", "survival": "94%"}, {"smiles": "CCN(CC)Cc1cc(C(=O)O)oc1C(C)(C)C", "survival": "106%"}, {"smiles": "CCOC(=O)c1c(Nc2cccc(O)c2)nnc(-c2ccccc2)c1-c1ccccc1", "survival": "44%"}, {"smiles": "CCCc1nc(C(C#N)c2ccc(F)cc2)c2nnn(Cc3ccccc3)c2n1", "note": "(stereo not given)", "survival": "109%"}, {"smiles": "CCOC(=O)N1CCc2c(sc(NCc3sccc3C)c2C(=O)Nc2cc(Cl)ccc2OC)C1", "survival": "80%"}, {"smiles": "CCOc1ccc(CNC(=O)c2ccccc2NC(=O)c2nsc3ccccc23)cc1", "survival": "-6% (active)"}, {"smiles": "CCSc1oc(-c2ccco2)nc1S(=O)(=O)c1ccc(Br)cc1", "survival": "65%"}, {"smiles": "Cc1cc2nc3c(=O)n(C)c(=O)n(C)c3nc2cc1N=CN(C)C", "survival": "77%"}, {"smiles": "Cc1cccn2c(Nc3ccccc3)c(-c3ccc(N4CCOCC4)cc3)nc12", "survival": "125%"}, {"smiles": "CCS(=O)(=O)c1ncc(Cl)c(C(=O)Nc2ccc(S(=O)(=O)N(C)c3ccccc3)cc2)n1", "survival": "8% (active)"}, {"smiles": "CCC(C(=O)NCc1cc(OC)ccc1OC)n1nc(C)c2sc3ccccc3c2c1=O", "note": "(stereo not given)", "survival": "87%"}, {"smiles": "O=C(c1cnc2c(c1)COc1ccc(Cl)cc1-2)c1ccccc1O", "survival": "131%"}, {"smiles": "Cc1ccc(Cl)cc1N1CCN(C(=O)c2cc3c(=O)oc4ccccc4c3s2)CC1", "survival": "71%"}, {"smiles": "O=C(CN1CCCN(Cc2ccccc2Cl)S1(=O)=O)NCc1ccccc1", "survival": "78%"}, {"smiles": "Cc1cccc(C(CC(=O)NCC2(c3ccccc3)CCCC2)c2ccccc2)c1O", "note": "(stereo not given)", "survival": "2% (active)"}, {"smiles": "Cc1ccccc1CN1C(=O)c2ccccc2Sc2ccc(C(=O)N3CCCC3)cc21", "survival": "85%"}, {"smiles": "CCc1ccc(CNC(=O)c2ccc(-c3nc(CSc4ccc(C)cc4)c(C)o3)cc2)cc1", "survival": "63%"}, {"smiles": "COc1cccc(NS(=O)(=O)c2ccc3c(c2)N(C)C(=O)CC(=O)N3C)c1", "survival": "78%"}, {"smiles": "CCn1c(C(=O)NCc2ccc(C)cc2)cc2sc(Cl)cc21", "survival": "78%"}, {"smiles": "N#CC(C#N)C(CC(=O)c1ccccc1)c1ccc2c(c1)OCO2", "note": "(stereo not given)", "survival": "111%"}, {"smiles": "O=C(NCc1ccccc1Cl)C1CCCN(c2ncnc3onc(-c4ccc(F)cc4)c23)C1", "note": "(stereo not given)", "survival": "65%"}, {"smiles": "Cc1oc(-c2cccc(Cl)c2)nc1CSCC(=O)NCc1ccccc1Cl", "survival": "-1% (active)"}, {"smiles": "CCCCCSc1nnc(-c2ccc(Br)cc2)o1", "survival": "-1% (active)"}, {"smiles": "CC1CCN(C(=O)c2ccc3c(c2)OCCO3)CC1", "survival": "105%"}, {"smiles": "Cc1ccc2cccc(NC(=O)c3cccc4ccccc34)c2n1", "survival": "-10% (active)"}, {"smiles": "Cc1nc2ccc(S(=O)(=O)NC(C(=O)NCc3ccccc3Cl)C(C)C)cc2s1", "note": "(stereo not given)", "survival": "85%"}, {"smiles": "Cc1cccc(-n2c(=O)c3c4c(sc3n3cnnc23)CCCC4)c1", "survival": "72%"}, {"smiles": "COc1ccc(C(=O)/C=C/c2cn(CC(O)CN3CCc4ccccc43)c3ccccc23)cc1", "note": "(stereo not given)", "survival": "63%"}, {"smiles": "Cc1oc2ncn(CC(C)C)c(=O)c2c1C(=O)N(CCN(C)C)Cc1ccccc1", "survival": "99%"}, {"smiles": "CC(C)c1ccc(NC(=O)c2ccc3oc(=O)c(S(=O)(=O)c4ccc(F)cc4)cc3c2)cc1", "survival": "70%"}, {"smiles": "Cc1ccccc1C(=O)Nc1c(C)nc2ccccn2c1=O", "survival": "10% (active)"}, {"smiles": "COc1ccc(-n2ccnc2SCC(=O)Nc2ccc(F)cc2F)cc1", "survival": "143%"}, {"smiles": "Cc1ncc(CO)c2c1Oc1nc(-c3ccc(Cl)cc3)nc(SCC(=O)N3CCCCC3)c1C2", "survival": "79%"}, {"smiles": "O=C(OCc1cc(=O)n2nc(C3CC3)sc2n1)c1cccc(NC(=O)c2ccccc2Cl)c1", "survival": "57%"}, {"smiles": "COc1ccc(CCNC(=O)CSCc2nc(-c3cccc(C)c3)oc2C)cc1OC", "survival": "74%"}, {"smiles": "CCn1c2ccccc2c2cc(CN3CCN(Cc4ccccc4F)CC3)ccc21", "survival": "4% (active)"}, {"smiles": "O=C(Nc1cccc(NC(=O)C2CCCO2)c1)c1ccco1", "note": "(stereo not given)", "survival": "102%"}, {"smiles": "Cc1nn(C(C)(C)C)c(OC(=O)C(C)(C)C)c1Sc1ccccc1", "survival": "-9% (active)"}]}]}
